Bioassay records as filed in PubChem BioAssay.
PrP UTR inh – inhibition of PrP 5' UTR reporter expression; AID 488862; cell-based PrP 5' UTR mRNA reporter, plate reader; 340,000 compounds, 0.35% hits; inhibition, % (no concentration beside the values); in the data active = inhibition above about 52%; also: 0 = median of the neutral control wells
Yp Topo-I inh – Y. pestis Topo-I inhibition via cleavage products. activity, % at 10 µM. Y. pestis Topo-I cleavage product accumulation, plate reader. 360,000 compounds, 0.064% hits; in the data active = activity above about 50%, passing the limit was not always enough
BioA inh-1 – inhibitors of Mycobacterium tuberculosis BioA enzyme. purified M. tuberculosis BioA enzyme, plate reader. inhibition, % at 9.99 µM. 360,000 compounds, 0.096% hits; in the data active = inhibition above about 40%
TcdB GH inh – inhibitors of Clostridioides difficile toxin B glycohydrolase; P18177; TcdB glycohydrolase enzymatic assay, plate reader; inhibition, % at 9.99 µM; 350,000 compounds, 0.24% hits; AID 652162; in the data active = inhibition above about 10%
BioA inh-2 – blocks M. tuberculosis BioA aminotransferase. purified BioA enzyme, plate reader, dose response. shares compounds with BioA inh-1. 310 tested, under 10 active. max activity, %. AID 651679;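 also: top concentration of the dilution series was 10 µM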
Target sequence (P9WQ81 whole entry, looked up): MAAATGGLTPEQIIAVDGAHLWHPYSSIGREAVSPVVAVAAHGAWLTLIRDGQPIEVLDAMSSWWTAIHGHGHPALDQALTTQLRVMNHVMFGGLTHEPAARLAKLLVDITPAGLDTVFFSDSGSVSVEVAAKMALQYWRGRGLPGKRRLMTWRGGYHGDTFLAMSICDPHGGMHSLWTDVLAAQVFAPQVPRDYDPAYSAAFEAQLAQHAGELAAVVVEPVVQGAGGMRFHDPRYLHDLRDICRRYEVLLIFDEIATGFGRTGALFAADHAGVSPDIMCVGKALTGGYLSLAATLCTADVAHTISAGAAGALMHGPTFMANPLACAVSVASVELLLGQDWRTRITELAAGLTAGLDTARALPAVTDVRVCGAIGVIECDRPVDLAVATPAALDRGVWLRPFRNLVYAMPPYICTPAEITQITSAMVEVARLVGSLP
HepG2 cytotox – kills HepG2 cells; HepG2 cytotoxicity, plate reader; 310 tested, under 10 active; max activity, %; shares compounds with BioA inh-1
3T3 cytotox 5 – kills NIH3T3 cells | shares compounds with BioA inh-1 | NIH3T3 cytotoxicity, plate reader | activity change, negative = cytotoxicity, % at 26 µM | 310 tested, under 10 active
Active calls of the source: *; i = inactive; . = not tested or not shown; [ ] = remark or other dose. An excerpt weighted towards active compounds, which were near 0.57% of everything screened. Unless noted, no rule for the calls is given here.

SMILES | PrP UTR inh | Yp Topo-I inh | BioA inh-1 | TcdB GH inh | BioA inh-2 | HepG2 cytotox | 3T3 cytotox 5
CCCN1C[C@H](C)[C@H](OC)CN(C)C(=O)c2cc(NC(=O)C3CC3)ccc2OC[C@@H]1C | . | . | 0.4 | 2.3 | . | . | .
CCc1c(C)nc2ncnn2c1Nc1ccc(C#N)c(Cl)c1 | 2.5 | -6.2 | 40.4* | . | -5.6 | -7.2 | -6.6
C#CCSc1nnc(-c2sc(-c3ccccc3)nc2C)n1C | -19.0 | -2.3 | 59.8* | . | -2.5 | -13.7 | 2.9
C[C@@H](NC(=O)C[C@H]1CC[C@@H](NC(=O)C2CCC2)[C@H](CO)O1)c1ccccc1 | . | . | -0.8 | 0.1 | . | . | .
COc1ccc2c(c1)C(NC(C)=O)CCc1cc(OC)c(OC)c(OC)c1-2 (stereo unspecified) | 41.9 | 0.8 | . | 2.8 | . | . | .
O=C(c1ccncc1)N1CC[C@@H]2[C@H](CO)Nc3ccc(Br)cc3[C@@H]21 | . | . | 104.3* | . | -5.2 | i | -5.0
Cc1cccc(C(=O)NC2CCN(CC(=O)Nc3ccccc3Cl)CC2)c1 | -33.6 | 20.8 | 48.8* | 1.3 | -5.2 | -6.3 | -13.3
COc1ccc(C2=Nn3c(nnc3-c3ccccc3F)SC2)cc1OC1CCCC1 | -17.2 | 6.1 | 2.1 | -0.1 | . | . | .
COc1ccc(S(=O)(=O)N[C@@H]2CC[C@H](CC(=O)NCCc3ccncc3)O[C@@H]2CO)cc1 | . | . | -3.4 | 0.8 | . | . | .
CCN(CC)c1ccc2cc(C(=O)c3cccs3)c(=O)oc2c1 | . | . | 90.9* | 1.3 | -7.4 | 49.1 | -9.0
COc1ccc(S(=O)(=O)Nc2ccc3c(c2)C(=O)N([C@H](C)CO)C[C@@H](C)[C@@H](CN(C)S(=O)(=O)c2cn(C)cn2)O3)cc1 | . | . | 2.2 | 0.1 | . | . | .
COc1cc2cnc(-c3cccnc3)cc2cc1OC | -5.1 | -1.3 | 46.4* | 2.6 | -6.5 | -10.7 | -0.5
O=C(CSc1nnc(-c2ccncc2)n1-c1ccc(Cl)cc1)NCc1cccs1 | -16.0 | -2.3 | 47.4* | . | -9.6 | -13.1 | -7.8
CC(=O)c1ccc(NC(=O)CN2CCN(c3ccccc3)CC2)cc1 | -15.7 | -1.8 | 54.7* | -1.4 | -5.8 | 8.6 | -3.0
Cc1cccc(Oc2ncnc(N)c2[N+](=O)[O-])c1C | -9.9 | -5.5 | -2.0 | -0.2 | . | . | .
O=C(c1ccncc1)N1CC[C@H]2[C@H](CO)Nc3ccc(Br)cc3[C@H]21 | . | . | 58.7* | . | 11.9 | i | -6.8[23.5 µM]
C/C=C/c1ccc2c(c1)O[C@@H](CN(C)C(=O)Nc1ccc(F)cc1)[C@@H](C)CN([C@@H](C)CO)S2(=O)=O | . | . | 54.6* | -0.5 | -4.8 | i | -13.9
COc1cc(CN2CC3(CN(C(=O)c4cccnc4)C3)c3c([nH]c4cc(OC)ccc34)[C@H]2CO)cc(OC)c1 | . | . | . | -1.1 | . | . | .
COc1ccc(CCN(C)c2ccc(C(N)=O)cc2[N+](=O)[O-])cc1OC | 4.0 | -11.4 | 49.0* | 1.0 | -8.0 | -12.1 | -9.2
O=C(c1cccc([N+](=O)[O-])c1)N1CCN(c2cccc(Cl)c2)CC1 | -40.3 | 19.0 | . | . | . | . | .
Cc1cc(C=C2C(=O)c3ccccc3C2=O)c(C)n1-c1cccc(C(=O)O)c1 | -9.5 | -4.1 | 6.4 | 1.9 | . | . | .
CNC(=O)C[C@H]1CC[C@H]2[C@H](COc3ccc(NC(=O)Nc4c(C)noc4C)cc3C(=O)N2C)O1 | . | . | -2.1 | . | . | . | .
Cc1cc(NC(=O)CSc2cn(CCNC(=O)c3ccccc3)c3ccccc23)no1 | -11.4 | 12.1 | -0.6 | . | . | . | .
Cc1ccc(S(=O)(=O)Nc2ccc3c(c2)CC(=O)N([C@@H](C)CO)C[C@@H](C)[C@H](CN(C)S(=O)(=O)c2ccc(Cl)cc2)O3)cc1 | . | . | 2.4 | . | . | . | .
Cc1ccccc1NC(=S)N/N=C/C(C)c1ccccc1 (stereo unspecified) | -7.2 | 5.9 | -1.1 | 3.3 | . | . | .
SMILES | PrP UTR inh | Yp Topo-I inh | BioA inh-1 | TcdB GH inh | BioA inh-2 | HepG2 cytotox | 3T3 cytotox 5
CC1CN(C(=O)Nc2ccc3snnc3c2)c2ccccc21 (stereo unspecified) | -11.7 | 1.9 | 62.9* | 3.2 | -6.8 | 16.9 | -1.1
CCOC(=O)C1(CCc2ccccc2)CCN(C(=O)CN2CCOC2=O)CC1 | -15.1 | -0.5 | 58.6* | -0.1 | -4.1 | 23.0 | 8.7
CCOC(=O)c1ccc(N2C(=O)c3n[nH]c(C)c3C2c2ccc(OC)c(OC)c2)cc1 (stereo unspecified) | -16.4 | 13.1 | 100.8* | . | -8.3 | -12.4 | 0.6
CCC(=O)N1CC[C@@H]2[C@H]1c1cc(-c3cccc(F)c3)ccc1N(C)[C@H]2CO | . | . | 42.2* | . | -4.8 | i | -1.8
O=C(C[C@@H]1C=C[C@@H](NC(=O)Cc2cccnc2)[C@@H](CO)O1)Nc1ccc(-c2ccccc2)cc1 | . | . | . | -1.5 | . | . | .
CC(=O)c1ccc(N2CCN(C(=O)c3ccc4c(c3)OCO4)CC2)cc1 | -5.7 | 13.1 | 91.2* | -0.7 | -5.5 | 6.1 | -4.4
